For 36 compounds, Potency and outcome results are on record in PubChem BioAssay (NCATS).

Structures are written as SMILES. Records with an inconclusive call do not appear. Entries that show only a call come without a potency. Activity calls are given as the source filed them. Calls follow the shape of the dose curve; as a rule, active = well fitted curve in the direction sought with a large enough effect; inconclusive = small, poorly fitted or top-dose-only effect, or another doubt; inactive = no such curve, though single readings can be large; an effect the other way counts as inactive or inconclusive.

The target of the first assay is Tumor susceptibility gene 101 protein (Homo sapiens) (UniProt Q99816). In words: qHTS Assay for Iinhibitors of HIV-1 Budding by Blocking the Interaction of PTAP/TSG101: Hit Validation (AID 651600). Also: nearly all actives have a fitted effect of over 70% in size. Also: potency is read from the fitted curve at half-maximal effect. Conditions: PTAP peptide/TSG101 UEV interaction, biochemical assay; series mostly up to 57.5 µM. The procedure, abridged: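 FITC-PTAP peptide (50 nM final) binding to Tsg101 binding domain (10 uM final) was measured by polarization after 20 min at r.t. with compounds, in 10 mM HEPES pH 7.5 buffer with 0.15 M NaCl and 0.01% Tween 20.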
Sequence of Tumor susceptibility gene 101 protein (Homo sapiens) (Q99816 whole entry, looked up, the tested form may be a part): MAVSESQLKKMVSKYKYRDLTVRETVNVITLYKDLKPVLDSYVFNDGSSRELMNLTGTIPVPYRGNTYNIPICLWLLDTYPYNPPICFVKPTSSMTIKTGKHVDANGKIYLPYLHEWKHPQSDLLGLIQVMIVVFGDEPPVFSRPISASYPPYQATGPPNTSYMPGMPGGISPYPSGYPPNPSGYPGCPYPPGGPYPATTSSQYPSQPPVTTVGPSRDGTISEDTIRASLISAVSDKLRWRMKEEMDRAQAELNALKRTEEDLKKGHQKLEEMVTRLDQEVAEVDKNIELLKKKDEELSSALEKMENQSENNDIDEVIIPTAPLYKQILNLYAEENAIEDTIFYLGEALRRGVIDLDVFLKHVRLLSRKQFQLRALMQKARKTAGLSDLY
In general terms: qHTS replaces the single test concentration by a dilution series.
With `C1=C(c2ccc(-c3ccccc3)cc2)Nc2ncnn2C1c1ccco1` (stereo unspecified), the Potency entry was “inactive”.

Take `CC(OC(=O)c1c2c(nc3ccccc13)/C(=C\c1ccc3c(c1)OCO3)CCC2)C(=O)Nc1ccc(S(N)(=O)=O)cc1` (stereo unspecified): the Potency was 4.11 µM (active).

Consider `CCN(CC)c1ccc(/C=C(/C#N)c2nc3ccc(C)cc3[nH]2)c(OC(C)C)c1`, for which the Potency entry is “inactive”.

For `S=C(NCc1ccccc1)Nc1cccc(Cl)c1`, the Potency entry was “inactive”.

Regarding `CCN(CC)c1ccc2c(-c3ccc(S(=O)(=O)O)cc3S(=O)(=O)[O-])c3ccc(=[N+](CC)CC)cc-3oc2c1`, the Potency is 11.6 µM (active).

As for `COc1ccc(N(C(=O)c2snc(C(N)=O)c2N)C(C(=O)NC2CCCC2)c2ccc3ncccc3c2)cc1` (stereo unspecified), the Potency result was “inactive”.

Consider `CC1CCCN(Cc2c(O)ccc3c2O/C(=C\c2ccco2)C3=O)C1` (stereo unspecified), for which the Potency is 14.6 µM (active).

On to `Cn1cc(/C=C(\C#N)C(=O)Nc2ccccc2O)c2ccccc21`, for which the Potency entry is “inactive”.

Consider `CCN(c1ccc(N=Cc2c(O)n(Cc3ccc(OC)cc3)c(=O)c3ccccc23)cc1)C(C)C`, for which the Potency is 25.9 µM (active).

Turning to `Brc1ccc(-c2nc3ccccn3c2Nc2ccc3c(c2)OCCO3)o1`, the Potency result is “inactive”.

For `O=C1Nc2ccc(Cl)cc2C12Nc1ccccc1-c1nnc(SCc3ccccc3F)nc1O2` (stereo unspecified), the Potency result is “inactive”.

Turning to `Cn1c(=O)c2[nH]c(COc3ccccc3)nc2n(C)c1=O`, the Potency result was “inactive”.

Consider `CC(C)(C)OC(=O)NC(Cc1ccccc1)C(=O)N1CCC(C(=O)NCC(=O)Nc2ccc(F)cc2)CC1` (stereo unspecified), for which the Potency result is “inactive”.

Take `CCN1CCN(Cc2ccc(NC(=O)Nc3ccccc3OC)cc2)CC1`: the Potency entry was “inactive”.

For the compound `Cc1ccc(NC(=S)Nc2ccc3nc(-c4ccccn4)c(-c4ccccn4)nc3c2)cc1C`, the Potency entry is “inactive”.

As to `COCCN(CCOC)Cc1c(O)ccc2c1O/C(=C\c1ccco1)C2=O`, the Potency is 13 µM (active).

As to `Cc1cc(Br)ccc1NC(=O)c1sc2nc3n(c(=O)c2c1C)CCCC3`, the Potency result was “inactive”.

As to `Cc1ccccc1N1C(=O)c2cccc3c(N(C)CCO)ccc(c23)C1=O`, the Potency was 13 µM (active).

`CCc1c(C)sc(NC(=O)c2ccccc2[N+](=O)[O-])c1C(N)=O`: the Potency result was “inactive”.

In the case of `CCCN(CCC)S(=O)(=O)c1ccc(C(=O)OCCN2C(=O)c3cccc4c(N5CCOCC5)ccc(c34)C2=O)cc1`, the Potency is 18.3 µM (active).

System in another assay: not listed separately
In words: qHTS for Inhibitors of Ubiquitin-specific Protease USP2a Using CHOP2 as the Reporter: K633 Counterscreen (AID 652168). The settings on record: No-enzyme DiUb K48 IQF substrate fluorescence interference, kinetic; series mostly up to 57.5 µM. The procedure, abridged:
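Detection-system control: fluorescence of K48-linked DiUb-4IQF substrate (100 nM as added) tracked over time, Ex 525/Em 598, with pinned compounds and no enzyme, in pH 8 Tris buffer containing beta-mercaptoethanol and 0.05% Chaps.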
`CN(Cc1nccs1)S(=O)(=O)c1ccc(Nc2nc(-c3ccccc3)cs2)cc1`: the call was inactive.

Take `Cc1ccc(-c2cc(C(=O)Nc3ccc(C(F)(F)F)cc3)c3ccccc3n2)cc1C`: the result was inactive.

For `O=C(Nc1nc(-c2ccccc2)cs1)c1ccncc1NS(=O)(=O)c1ccccc1`, the result was inactive.

On to `O=S(=O)(Nc1nccs1)c1ccc(Nc2nc(-c3ccc(Cl)c(Cl)c3)cs2)cc1`, for which the outcome was inactive.

With `Cc1ccc(S(=O)(=O)Nc2cnccc2C(=O)Nc2nc(C(=O)O)cs2)cc1`, the compound was classed as inactive.

Regarding `N#Cc1cnc(N[S+](=O)([O-])c2ccc(Nc3nc(-c4ccccc4)cs3)cc2)s1`, the compound was called inactive.

As for `Cc1ccc(S(=O)(=O)Nc2cnccc2C(=O)Nc2nc(-c3ccc(F)cc3)cs2)cc1`, the result was inactive.

For the compound `CCN(CC)C(=O)C1CCC(C(=O)Nc2ccc([S+](=O)([O-])Nc3nccs3)cc2)CC1` (stereo unspecified), the compound was classed as inactive.

As for `CCC(=O)OC1CCC(C(=O)Nc2ccc([S+](=O)([O-])Nc3nccs3)cc2)CC1` (stereo unspecified), the call was inactive.

Turning to `Cc1ccc(S(=O)(=O)Nc2cnccc2C(=O)NCCc2ccccc2)cc1`, the outcome was inactive.

Regarding `Nc1ccc(S(=O)(=O)Nc2cnccc2C(=O)Nc2nc(-c3ccccc3)cs2)cc1`, the outcome was inactive.

As to `COc1cccc(S(=O)(=O)Nc2cnccc2C(=O)Nc2nc(-c3ccccc3)cs2)c1`, the result was inactive.

For the compound `Cn1cnc(S(=O)(=O)Nc2cnccc2C(=O)Nc2nc(-c3ccccc3)cs2)c1`, the result was inactive.

On to `Nc1cccc(S(=O)(=O)Nc2cnccc2C(=O)Nc2nc(-c3ccccc3)cs2)c1`, for which the call was inactive.

As for `Cc1ccc(S(=O)(=O)Nc2cc([N+](=O)[O-])ccc2C(=O)Nc2nc(-c3ccccc3)cs2)cc1`, the call was inactive.

In the case of `CC(C)(C)NC(=O)N1CCC(C(=O)Nc2ccc([S+](=O)([O-])Nc3nccs3)cc2)CC1`, the outcome was inactive.
